Laboratory results taken from PubChem BioAssay (NCATS).
Values without a mark were called inactive. Inconclusive results are not listed. Calls of active or inactive are those of the source. Unless noted, calls come from the whole dose curve; as a rule, active = well fitted curve in either direction with a large enough effect (not every such curve was filed as active); inconclusive = small, poorly fitted or top-dose-only effect, or another doubt; inactive = flat fitted curve, though single readings scatter.

Legend:
[1] = molecular target: Lysosomal acid glucosylceramidase (Homo sapiens) (UniProt P04062); assay: Glucocerebrosidase-p2 (AID 348; in the data active = potency below about 10 µM; note: potency is the fitted concentration of half-maximal effect); details: purified GBA, blue fluorogenic substrate, 40 min
Method in brief: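 Normal human glucocerebrosidase (0.2 nM) with blue fluorogenic substrate (80 uM final) in citrate/phosphate pH 5.9 with 10mM sodium taurocholate, 0.01% tween-20; 40 min RT, NaOH/glycine stop; fluorescence Ex 365/Em 440; AC50 from a titration from 0.6 nM upwards.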

[2] = AP1 Signaling Pathway (AID 357); details: ME-180 AP-1-bla reporter, EGF-induced, beta-lactamase ratio, 5 h; at 7.69 µM (top of the series) unless noted;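 note: ME-180 reporter cells stimulated with EGF at its EC50 level; % is set by controls: 0 for no effect and ±100 for the full control effect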
Method in brief: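 Cells are seeded overnight, exposed to compound titrations and an EC50 level of EGF for 5 hours at 37 °C, then loaded with CCF4 dye for 2.5 hours. Beta-lactamase activity under the AP-1 element is read as a blue/green ratio.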

[3] = molecular target: Cytochrome P450 1A2 (Homo sapiens) (UniProt P05177); assay: p450-cyp1a2 (AID 410; calls by dose curve; note: potency is the fitted concentration of half-maximal effect;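 for activity change, negative = inhibition: -100% = full effect of reference inhibitor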); details: recombinant CYP1A2, luciferin-ME demethylation, luminescence; series mostly up to 57 µM
Method in brief: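 Luminescent demethylation readout: Luciferin-ME (100uM, equal to Km) turned over by 20nM CYP1A2 for 60 min at room temperature after NADPH regeneration addition, following 10 min compound preincubation. Normalization used 57 uM furafylline as full inhibition.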

[4] = Stat Signaling Pathway (AID 446); details: ME-180 SIE beta-lactamase reporter, IL-6 stimulated, 5 h; at 7.69 µM (top of the series) unless noted;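 note: ME-180 cervical cancer cells given 40 pM IL-6 alongside compound; SIE-controlled beta-lactamase reporter measured as 460/530 nm FRET emission ratio; % is set by controls: 0 for no effect and ±100 for the full control effect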
Method in brief: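 Emission at 460 and 530 nm (excitation 405 nm) reports SIE-controlled beta-lactamase in ME-180 cells. Cells received compound with 40 pM IL-6 for 5 hrs at 37 C; data scaled between 300 pM IL-6 and 125 nM JAK-inhibitor controls.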

[5] = molecular target: Glucocorticoid receptor (Homo sapiens) (UniProt P04150); assay: GR-EFC Redistribution (AID 451; calls by dose curve; note: potency is the fitted concentration of half-maximal effect); details: CHO-K1 GR-EFC translocation, beta-gal luminescence, 2 h
Method in brief: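 CHO-K1 cells expressing nuclear EA and GR-ED fragments of b-gal; compounds titrated up to 46 uM final, 2 h at 37 C. GR nuclear translocation read as complemented b-gal luminescence after 1 h RT detection.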

[6] = molecular target: Mitogen-activated protein kinase 10 (Mus musculus) (UniProt Q61831); assay: JNK3 AlphaScreen Assay (AID 530); details: JNK3 lysate, c-Jun phosphorylation; series mostly up to 57.1 µM;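 note: kinase came from lysate of stimulated human HepG2 cells; signal reports phosphorylation of biotinylated GST-cJun 1-79 at Ser73 with 10 µM ATP; % is set by controls: 0 for no effect and ±100 for the full control effect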
Method in brief: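 Activity was read by AlphaScreen after JNK3-containing HepG2 lysate (cytokine pre-activated) phosphorylated biotinylated GST-cJun with 10 uM ATP at room temperature. Phospho-Ser73 cJun antibody with Protein-A acceptor beads provided detection.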

[7] = molecular target: 3',5'-cyclic-AMP phosphodiesterase 4B (Homo sapiens) (UniProt Q07343); assay: qHTS Assay for Inhibitors of PDE-IV (AID 607; active = well fitted activation curve with a large enough effect in the main read-out, with a control signal flat, not every such curve was filed as active; note: % of control where 0% means no effect); details: HEK293 ACTOne CNG channel cells, membrane potential fluorescence; series mostly up to 22.9 µM
Method in brief: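 The readout is membrane depolarisation from a cAMP-sensing CNG channel, detected with a potential dye at ex 535/em 590. Cells were HEK293-derived (endogenous PDE-IV) at 1000 cells/well, titrated up to 22.9 uM final.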

[8] = Primary qHTS for small molecule stabilizers of the endoplasmic reticulum resident proteome: Secreted ER Calcium Modulated Protein (SERCaMP) assay (AID 1508630; active = well fitted curve in the direction sought with a large enough effect; an effect the other way counts as inactive or inconclusive; note: % is set by controls: 0 for no effect and ±100 for the full control effect); details: SH-SY5Y GLuc-SERCaMP (Gaussia luciferase released on ER calcium loss) secretion, thapsigargin, luminescence; series mostly up to 38.4 µM
Method in brief: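 The SH-SY5Y reporter protocol was run at 3 concentrations up to 38.3 uM (primary) or 11 concentrations (follow-up): 16 h compound, 100 nM thapsigargin for 4 h, then extracellular luciferase luminescence.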

[9] = molecular target: Cytochrome P450 3A4 (Homo sapiens) (UniProt P08684); assay: qHTS Assay for Inhibitors and Substrates of Cytochrome P450 3A4 (AID 884; active = well fitted curve in the direction sought with a large enough effect; an effect the other way counts as inactive or inconclusive; note: potency is the fitted concentration of half-maximal effect; nearly all actives have a fitted effect of over 50% in size); details: recombinant CYP3A4, Luciferin-PPXE luminescence; series mostly up to 57.1 µM
Method in brief: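 Luminescent readout of luciferin produced by CYP3A4 (20 nM) dealkylation of Luciferin-PPXE, 25 uM (its KM). NADPH-driven reaction ran 60 min at RT after 10 min compound preincubation; data scaled to 57 uM ketoconazole as 100% inhibition.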

[10] = molecular target: Cytochrome P450 3A4 (Homo sapiens) (UniProt P08684); assay: qHTS Assay for Activators of Cytochrome P450 3A4 (AID 885; active = well fitted curve in the direction sought with a large enough effect; an effect the other way counts as inactive or inconclusive; note: nearly all actives have a fitted effect of over 65% in size); details: recombinant CYP3A4, Luciferin-PPXE luminescence, 60 min; series mostly up to 57.1 µM
Method in brief: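 Activators are scored by enhanced luminescence from CYP3A4 conversion of luciferin-PPXE (25uM, equal to KM) to luciferin, after 60 min at RT with an NADPH-regenerating system.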

[11] = molecular target: Cytochrome P450 2D6 (Homo sapiens) (UniProt P10635); assay: qHTS Assay for Inhibitors and Substrates of Cytochrome P450 2D6 (AID 891; active = well fitted curve in the direction sought with a large enough effect; an effect the other way counts as inactive or inconclusive; note: potency is the fitted concentration of half-maximal effect; nearly all actives have a fitted effect of over 60% in size); details: recombinant CYP2D6, luciferin-ME EGE luminescence; series mostly up to 57.1 µM
Method in brief: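 Luminescent read-out of luciferin formed by 5 nM human CYP2D6 demethylating 30 uM Luciferin-ME EGE (Km level) over 60 min at room temperature after NADPH regeneration addition. Data normalized to full inhibition by 1.43 uM quinidine.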

[12] = molecular target: Glucocorticoid receptor (Homo sapiens) (UniProt P04150); assay: GR-GFP Redistribution (AID 450;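 active = compounds whose dose series gives a full or clear partial fitted curve of increased nuclear translocation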; note: potency is the fitted concentration of half-maximal effect); details: U2OS GR-GFP nuclear translocation, laser cytometry, 2 h
[13] = molecular target: Cytochrome P450 2C19 (Homo sapiens) (UniProt P33261); assay: qHTS Assay for Inhibitors and Substrates of Cytochrome P450 2C19 (AID 899; active = well fitted curve in the direction sought with a large enough effect; an effect the other way counts as inactive or inconclusive; note: potency is the fitted concentration of half-maximal effect; nearly all actives have a fitted effect of over 60% in size); details: recombinant CYP2C19, luciferin-H EGE luminescence; series mostly up to 57.1 µM
Method in brief: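 5 nM human CYP2C19 with 10uM Luciferin-H EGE (at KM) in 50mM KPO4, compound preincubated 10 min at 37C, then NADPH regeneration for 60 min at 37C. Luciferin read by luminescence after detection reagent; normalized to 57uM ketoconazole as full inhibition.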

[14] = NFAT Signaling Pathway (AID 444); details: Jurkat NFAT-bla M1, carbachol, beta-lactamase ratio, 5 h; at 7.69 µM (top of the series) unless noted
Method in brief: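 Jurkat cells with NFAT-driven β-lactamase reporter and co-expressed M1 receptor, stimulated with carbachol (final 1 uM, ~EC50), compound titration, 5 h at 37 °C. CCF4 loaded 1 h at RT; 460/530 nm ratio gave %activity and AC50.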

[15] = qHTS Assay for Identification of Small Molecule Agonists for Hypoxia Response Element Signaling Pathway (AID 914; active = well fitted activation curve with a large enough effect in the signal ratio, with a control signal flat, not every such curve was filed as active; the % refers to the signal ratio; note: % of control where 0% means no effect); details: ME-180 (cervical carcinoma) HRE-bla reporter, beta-lactamase ratio, CoCl2, 17 h; activation: hits give high values
Method in brief: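 Positive modulation of EC50 CoCl2-induced hypoxia response element signaling is measured in ME-180 cells with a beta-lactamase reporter. Compounds are titrated, incubation runs 17 hours, and %Activity derives from the blue/green ratio.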

3',5'-cyclic-AMP phosphodiesterase 4B (Homo sapiens), sequence (Q07343 whole entry, looked up): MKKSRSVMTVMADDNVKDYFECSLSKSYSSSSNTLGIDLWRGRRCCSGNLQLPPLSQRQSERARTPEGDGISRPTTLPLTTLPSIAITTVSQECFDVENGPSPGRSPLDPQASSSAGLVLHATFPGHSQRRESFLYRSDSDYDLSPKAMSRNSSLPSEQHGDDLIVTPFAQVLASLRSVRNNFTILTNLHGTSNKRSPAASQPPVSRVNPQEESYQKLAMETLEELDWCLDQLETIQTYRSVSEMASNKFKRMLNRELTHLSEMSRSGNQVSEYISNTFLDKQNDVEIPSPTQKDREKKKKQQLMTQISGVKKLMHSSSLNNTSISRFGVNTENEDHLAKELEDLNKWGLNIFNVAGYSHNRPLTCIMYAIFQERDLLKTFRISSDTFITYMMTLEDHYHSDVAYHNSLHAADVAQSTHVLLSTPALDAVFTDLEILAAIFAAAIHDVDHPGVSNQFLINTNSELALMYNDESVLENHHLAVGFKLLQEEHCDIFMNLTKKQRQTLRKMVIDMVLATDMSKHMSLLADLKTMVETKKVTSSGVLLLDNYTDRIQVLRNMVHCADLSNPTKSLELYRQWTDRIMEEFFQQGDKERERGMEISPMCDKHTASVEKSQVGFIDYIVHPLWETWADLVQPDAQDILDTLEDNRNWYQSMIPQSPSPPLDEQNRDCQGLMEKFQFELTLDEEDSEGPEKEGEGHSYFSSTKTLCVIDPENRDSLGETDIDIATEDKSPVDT
Glucocorticoid receptor (Homo sapiens), sequence (P04150 whole entry, looked up, the tested form may be a part): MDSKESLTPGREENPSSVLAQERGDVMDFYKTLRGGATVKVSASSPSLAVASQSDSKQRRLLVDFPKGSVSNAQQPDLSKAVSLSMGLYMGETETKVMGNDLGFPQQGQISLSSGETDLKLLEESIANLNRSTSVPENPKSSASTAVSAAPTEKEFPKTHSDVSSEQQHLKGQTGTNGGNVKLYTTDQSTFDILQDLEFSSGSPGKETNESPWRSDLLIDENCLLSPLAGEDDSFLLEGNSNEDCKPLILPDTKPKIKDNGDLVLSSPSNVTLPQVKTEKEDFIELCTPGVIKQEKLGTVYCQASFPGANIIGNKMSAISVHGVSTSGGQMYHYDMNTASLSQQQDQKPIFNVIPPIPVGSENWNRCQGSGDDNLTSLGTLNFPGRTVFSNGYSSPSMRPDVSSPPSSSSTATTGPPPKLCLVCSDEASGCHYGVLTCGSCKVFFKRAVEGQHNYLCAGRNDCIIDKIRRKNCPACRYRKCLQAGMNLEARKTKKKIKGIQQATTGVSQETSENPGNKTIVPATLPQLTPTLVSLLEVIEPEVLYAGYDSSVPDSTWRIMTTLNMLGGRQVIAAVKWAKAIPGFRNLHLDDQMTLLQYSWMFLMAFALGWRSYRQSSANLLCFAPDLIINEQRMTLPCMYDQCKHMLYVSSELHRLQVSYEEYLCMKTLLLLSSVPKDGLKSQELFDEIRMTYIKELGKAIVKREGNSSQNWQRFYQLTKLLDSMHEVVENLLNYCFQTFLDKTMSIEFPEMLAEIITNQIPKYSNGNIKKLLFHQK
Cytochrome P450 1A2 (Homo sapiens), sequence (P05177 whole entry, looked up): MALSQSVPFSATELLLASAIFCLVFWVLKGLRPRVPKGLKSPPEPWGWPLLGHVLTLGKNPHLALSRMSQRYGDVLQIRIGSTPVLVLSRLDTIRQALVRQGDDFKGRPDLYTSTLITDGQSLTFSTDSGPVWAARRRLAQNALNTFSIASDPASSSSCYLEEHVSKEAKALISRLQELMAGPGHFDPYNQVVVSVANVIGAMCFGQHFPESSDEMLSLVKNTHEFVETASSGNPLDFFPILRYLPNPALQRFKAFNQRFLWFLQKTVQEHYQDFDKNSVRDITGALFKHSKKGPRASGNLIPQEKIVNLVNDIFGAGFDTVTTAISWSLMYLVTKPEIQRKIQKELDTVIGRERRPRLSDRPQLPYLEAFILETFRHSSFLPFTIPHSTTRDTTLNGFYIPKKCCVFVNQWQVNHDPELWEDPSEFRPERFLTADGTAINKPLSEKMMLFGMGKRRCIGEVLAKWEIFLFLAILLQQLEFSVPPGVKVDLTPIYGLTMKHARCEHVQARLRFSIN
Cytochrome P450 3A4 (Homo sapiens), sequence (P08684 whole entry, looked up): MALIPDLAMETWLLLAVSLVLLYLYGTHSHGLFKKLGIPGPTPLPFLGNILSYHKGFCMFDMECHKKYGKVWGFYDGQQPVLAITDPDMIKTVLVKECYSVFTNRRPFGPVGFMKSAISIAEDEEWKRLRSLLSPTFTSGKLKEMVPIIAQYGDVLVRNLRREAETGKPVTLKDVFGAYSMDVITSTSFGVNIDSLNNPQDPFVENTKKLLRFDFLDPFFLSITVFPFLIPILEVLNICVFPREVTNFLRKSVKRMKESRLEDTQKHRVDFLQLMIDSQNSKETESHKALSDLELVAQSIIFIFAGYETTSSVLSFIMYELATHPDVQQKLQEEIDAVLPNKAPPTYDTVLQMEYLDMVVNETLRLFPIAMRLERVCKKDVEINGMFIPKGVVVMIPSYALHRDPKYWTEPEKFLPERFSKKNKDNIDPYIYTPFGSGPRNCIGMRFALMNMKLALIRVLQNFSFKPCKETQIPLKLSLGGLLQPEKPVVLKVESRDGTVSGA
Lysosomal acid glucosylceramidase (Homo sapiens), sequence (P04062 whole entry, looked up): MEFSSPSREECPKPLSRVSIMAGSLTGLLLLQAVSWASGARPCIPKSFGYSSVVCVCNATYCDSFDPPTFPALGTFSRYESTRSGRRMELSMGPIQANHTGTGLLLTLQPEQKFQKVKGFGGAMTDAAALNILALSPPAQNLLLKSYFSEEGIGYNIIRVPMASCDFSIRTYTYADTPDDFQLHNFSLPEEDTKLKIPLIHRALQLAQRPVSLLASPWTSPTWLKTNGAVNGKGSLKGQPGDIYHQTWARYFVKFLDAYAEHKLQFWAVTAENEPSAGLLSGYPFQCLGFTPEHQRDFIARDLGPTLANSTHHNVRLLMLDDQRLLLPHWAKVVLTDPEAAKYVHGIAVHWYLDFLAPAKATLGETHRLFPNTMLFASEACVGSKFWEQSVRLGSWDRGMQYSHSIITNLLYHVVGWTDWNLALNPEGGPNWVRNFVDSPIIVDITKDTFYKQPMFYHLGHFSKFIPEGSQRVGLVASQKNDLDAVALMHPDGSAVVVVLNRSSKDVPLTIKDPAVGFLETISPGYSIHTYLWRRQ
Cytochrome P450 2D6 (Homo sapiens), sequence (P10635 whole entry, looked up): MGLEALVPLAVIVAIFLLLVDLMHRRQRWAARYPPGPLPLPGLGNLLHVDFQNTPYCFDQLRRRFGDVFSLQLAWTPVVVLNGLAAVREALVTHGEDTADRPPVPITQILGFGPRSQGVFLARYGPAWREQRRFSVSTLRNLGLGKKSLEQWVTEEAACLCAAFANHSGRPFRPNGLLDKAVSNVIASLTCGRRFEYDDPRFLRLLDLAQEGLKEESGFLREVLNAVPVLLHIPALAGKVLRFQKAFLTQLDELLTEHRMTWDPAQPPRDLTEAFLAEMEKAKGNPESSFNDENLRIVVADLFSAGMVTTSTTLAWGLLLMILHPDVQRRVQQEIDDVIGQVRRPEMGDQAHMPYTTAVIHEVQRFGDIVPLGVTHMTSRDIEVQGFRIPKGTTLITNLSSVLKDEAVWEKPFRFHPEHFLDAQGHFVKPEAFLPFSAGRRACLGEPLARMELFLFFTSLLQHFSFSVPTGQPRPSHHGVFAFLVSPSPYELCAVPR
Cytochrome P450 2C19 (Homo sapiens), sequence (P33261 whole entry, looked up): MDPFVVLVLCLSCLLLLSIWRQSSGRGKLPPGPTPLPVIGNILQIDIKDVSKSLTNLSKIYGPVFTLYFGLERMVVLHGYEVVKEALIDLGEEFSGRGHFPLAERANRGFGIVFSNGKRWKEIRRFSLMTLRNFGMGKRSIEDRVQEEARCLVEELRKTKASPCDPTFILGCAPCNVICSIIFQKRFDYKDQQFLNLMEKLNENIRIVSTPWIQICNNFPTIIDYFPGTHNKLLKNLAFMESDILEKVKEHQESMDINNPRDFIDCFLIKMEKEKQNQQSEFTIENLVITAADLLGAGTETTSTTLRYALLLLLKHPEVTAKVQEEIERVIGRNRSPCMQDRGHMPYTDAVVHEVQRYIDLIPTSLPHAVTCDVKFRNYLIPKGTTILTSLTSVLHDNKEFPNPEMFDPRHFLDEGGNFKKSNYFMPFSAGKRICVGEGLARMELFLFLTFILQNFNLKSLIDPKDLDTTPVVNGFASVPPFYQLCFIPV

Compound | Potency [1] | activity change, negative = inhibition [2] | Potency [3] | activity, negative = inhibition [4] | Potency [5] | Potency [6] | Potency [7] | outcome [8] | Potency [9] | Potency [10] | Potency [11] | Potency [12] | Potency [13] | activity change, negative = inhibition [14] | activation [15]
O=C(c1cc(C(F)(F)F)cc(C(F)(F)F)c1)N1CCC2(CCCN(Cc3ccncc3)C2)CC1 | > 11.4 µM | 7.96% | inactive | -3.11% | > 46 µM | inactive | inactive | inactive |  |  |  |  |  |  | 
N#Cc1ccc(CN2CCCC3(CCN(S(=O)(=O)c4ccccc4)CC3)C2)cc1 | > 11.4 µM | -11.3% | inactive | -1.86% | > 46 µM | inactive | inactive | inactive | 3.16 µM (active) | inactive | 0.631 µM (active) |  |  |  | 
O=c1c(-c2cccc(Cl)c2)nc2cncnc2n1Cc1ccccc1Cl | > 11.4 µM | 15.6% | 2 µM (active) | -2.1% | > 46 µM | inactive |  | inactive |  | inactive |  | > 9.22 µM | 5.01 µM (active) |  | 
COc1ncc2nc(-c3ccc(F)cc3)c(=O)n(CCC#N)c2n1 | > 11.4 µM | 13.2% |  | -0.246% |  | inactive | inactive | inactive |  |  |  | > 9.22 µM |  | -5.63% | 
COc1ncc2nc(C)c(=O)n(C[C@H]3CCCO3)c2n1 | > 11.4 µM | -6.08% |  | -2.46% | > 46 µM | inactive | inactive | inactive |  |  |  | > 9.22 µM |  | -9.08% | 
COc1ccc(Oc2ncc3nc(C)c(=O)n(C4CC4)c3n2)cc1 | > 11.4 µM | -0.17% |  | -4.78% | > 46 µM | inactive | inactive | inactive |  |  |  | > 9.22 µM |  | -5.38% | -6.35%
O=c1c(-c2ccc(F)c(F)c2)nc2cncnc2n1Cc1ccccc1 | > 11.4 µM | -0.964% |  | 3.53% | > 46 µM | inactive |  | inactive |  |  |  | > 9.22 µM |  | -10.8% | 
COc1ccc(Oc2ncc3ncc(=O)n(Cc4cccc(OC)c4)c3n2)cc1 | > 11.4 µM | -25.4% |  | -3% | > 46 µM | inactive | inactive | inactive |  |  |  | > 9.22 µM |  | -6.25% | 
O=c1c(-c2ccccc2)nc2cncnc2n1Cc1ccc(F)cc1 | > 11.4 µM | -20% |  | -6.53% | > 46 µM | inactive |  | inactive |  |  |  | > 9.22 µM |  | -1.65% | 
COCCn1c(=O)c(-c2ccc(OC)cc2)nc2cnc(Oc3ccc(OC)cc3)nc21 | > 11.4 µM | -20.1% |  | -7.21% | > 46 µM | inactive | inactive | inactive |  |  |  | > 9.22 µM |  | 18% | 
COc1ncc2nc(CCc3ccccc3)c(=O)n(Cc3cccs3)c2n1 | > 11.4 µM | -2.76% |  | -3.9% | > 46 µM | inactive |  | inactive |  |  |  | > 9.22 µM |  | -5.02% | 
COc1cccc(Cn2c(=O)c(-c3ccc(F)c(F)c3)nc3cncnc32)c1 | > 11.4 µM | -5.97% |  | 2.07% | > 46 µM |  | inactive | inactive |  |  |  | > 9.22 µM |  | -0.724% | 
COc1ncc2nc(-c3ccc(Cl)cc3)c(=O)n(CCc3ccccc3)c2n1 | > 11.4 µM | -3.59% |  | 1.11% | > 46 µM | inactive | inactive | inactive |  |  |  | > 9.22 µM |  | -9.46% | 
COc1ncc2nc(CCc3ccccc3)c(=O)n(Cc3ccc(F)cc3)c2n1 | > 11.4 µM | -3.95% |  | 2.49% | > 46 µM | inactive |  | inactive |  |  |  | > 9.22 µM |  | -13.1% | 
Cc1nc2cnc(OCc3ccccc3)nc2n(CCC#N)c1=O | > 11.4 µM | 2.98% |  | -1.87% | > 46 µM | inactive |  | inactive |  | inactive |  | > 9.22 µM |  | -3.58% | 
COc1cccc(Cn2c(=O)c(-c3cccc(F)c3)nc3cncnc32)c1 | > 11.4 µM | -9.03% |  | -7.22% | > 46 µM | inactive | inactive | inactive |  | inactive |  | > 9.22 µM |  | -6.22% | 
